Screening results from PubChem.
Compounds with a hit are over-represented: about 1.1% of the library has one in this group of screens.
OPRM1-OPRD1 ag – OPRM1-OPRD1 heterodimerization agonism; P35372+P41143; cells, luminescence; activation, % at 9.3 µM; 340,000 compounds, 0.3% hits; AID 504326; in the data active = activation above about 18%;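 note: 0% = vehicle-treated cells and 100% = reference agonist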
HTR5A ag – counter-screen for OPRM1-OPRD1 agonists: human HTR5A agonism; P47898; HTR5A agonist assay, luminescence, cell-based; 340,000 compounds, 0.61% hits; activation, % at 9.3 µM; in the data active = activation mostly above about 9.5%, no sharp cut-off; inactive = mostly below about 7.6%;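 note: 0% = cells with vehicle only and 100% = reference agonist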
Target sequence (P47898 whole entry, looked up): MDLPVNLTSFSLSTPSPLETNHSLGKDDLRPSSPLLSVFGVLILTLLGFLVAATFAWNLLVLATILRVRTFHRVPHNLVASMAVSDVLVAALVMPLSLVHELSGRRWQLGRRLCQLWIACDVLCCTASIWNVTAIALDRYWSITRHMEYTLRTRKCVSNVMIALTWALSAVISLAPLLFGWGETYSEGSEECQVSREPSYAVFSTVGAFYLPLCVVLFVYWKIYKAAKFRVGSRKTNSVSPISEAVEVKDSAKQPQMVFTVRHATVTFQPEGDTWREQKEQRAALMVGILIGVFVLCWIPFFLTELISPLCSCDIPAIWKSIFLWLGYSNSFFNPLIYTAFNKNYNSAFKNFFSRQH
HTR5A inv ctr – counter-screen for OPRM1-OPRD1 inverse agonists: human HTR5A inverse agonism; inhibition, % at 9.3 µM; 340,000 compounds, 0.083% hits; HTR5A cell line, luminescence; AID 504634; P47898; in the data active = inhibition mostly above about 23%, no sharp cut-off; inactive = mostly below about 18%;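 note: 0% = cells with DMSO and 100% = no-cell wells with DMSO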
MOR-DOR inv ag – inverse agonists of human mu-delta opioid receptor heterodimerization; P35372+P41143; cell-based MOR-DOR heterodimer luminescence, inverse agonism; inhibition, % at 9.3 µM; 340,000 compounds, 0.21% hits; in the data active = inhibition above about 22%, passing the limit was not always enough;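 note: 0% = cells with DMSO and 100% = wells without cells with DMSO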
Active calls of the source: *.

SMILES | OPRM1-OPRD1 ag | HTR5A ag | HTR5A inv ctr | MOR-DOR inv ag
CC(=O)C1=C(O)C(=O)N(c2ccccn2)C1c1cccc(F)c1 (centres undefined) | -3 | 5 | -18 | 14
CS(=O)(=O)c1ccc(C(=O)Nc2nc(-c3ccco3)c(-c3ccco3)s2)cc1 | 1 | 45* | -109 | -7
Cc1cc(-n2c(SCC(=O)Nc3ccc(F)c(F)c3)nc3n[nH]c(C)c3c2=N)ccc1Cl | 6 | 9.8* | -40 | -34
CCCNC(=O)Cc1c(OC)ccc2cc(Br)ccc12 | 3 | 13* | -46 | -18
CCOc1ccc(N2C(=O)CC(NCCc3ccncc3)C2=O)cc1 (centres undefined) | -2 | -4 | 18 | 11
CC(C)(C)c1ccc(OCc2ccc(C(=O)N/N=C/c3ccc(O)c(O)c3)cc2)cc1 | 5 | 8.8* | -22 | -24
CCOc1nc(NCCO)nc(Nc2cc(Cl)ccc2OC)n1 | 1 | 2 | -7 | -7
CC(=O)c1cccc(N2C(=O)Nc3ccccc3N2O)c1 | -1 | 1 | 1 | 9
Cc1c(CC(=O)N2CCN(C(=O)C3COc4ccccc4O3)CC2)c(=O)oc2c(C)c(O)ccc12 (centres undefined) | -7 | -3 | 13 | 34*
COc1cc(NC(=O)Cn2nc(C(F)(F)F)c(Br)c2C)cc([N+](=O)[O-])c1 | 10 | 12* | -40 | -55
Cc1cccc(C)c1NC(=O)CNC(=O)C(Cc1ccccc1)NC(=O)c1ccccc1 (centres undefined) | 0 | 13* | -46 | 3
COCCC(=O)Nc1ccc2c(c1)CN(C(=O)c1ccc(CSC)o1)CC2 | -2 | 11* | -41 | 10
c1ccc(CNc2nc(NCc3ccccc3)c3ccccc3n2)cc1 | 40* | 19* | -48 | -205
CNC(=S)NNC(=O)CCn1nc(C)c(Br)c1C | -3 | 0 | 4 | 15
C[C@H](CO)N1C[C@H](C)[C@@H](CN(C)S(=O)(=O)c2ccc(F)cc2)Oc2ccc(NC(=O)c3ccncc3)cc2C1=O | -2 | 9.5* | 4 | 14
O=C(c1ccccc1Cl)N1N=C(c2cccs2)CC1c1cccc(O)c1 (centres undefined) | -2 | 11* | -1 | 12
Cc1cccc(NC(=O)C(=O)NCCc2c[nH]c3ccccc23)c1C | -1 | 14* | -9 | 4
COC(=O)CN(c1cc(OC)ccc1OC)S(=O)(=O)c1ccc(OC)c(OC)c1 | -2 | 9.2* | -17 | 11
Cc1c(Cl)cccc1NC(=O)CSc1nc2ncc(Cl)cc2[nH]1 | -1 | 3 | -13 | 7
CCN(CC(=O)Nc1ccc2c(c1)OCCO2)C(=O)c1ccc(Cl)cc1Cl | -1 | 7 | -10 | 7
Cc1ccccc1Cn1c(NC2CCCC2)nc2c1c(=O)[nH]c(=O)n2C | -3 | -2 | 9 | 15
Nc1c(Cl)ncnc1N/N=C/c1ccnc2ccccc12 | 0 | -3 | -5 | 2
Cc1cccc(NC(=O)C2(C)CC3c4ccccc4C2c2ccccc23)c1 (centres undefined) | 14 | 10* | -37 | -73
COc1cc(/C=N/NC(=O)c2cc3c(ccc4ccccc43)o2)cc(OC)c1O | 9 | 11* | -43 | -48
O=C(Nc1nc(-c2ccco2)c(-c2ccco2)s1)C1CCC1 | 0 | 6 | 14 | -1
SMILES | OPRM1-OPRD1 ag | HTR5A ag | HTR5A inv ctr | MOR-DOR inv ag
Cc1ccc(C)c(S(=O)(=O)N(C)C2(C)CCS(=O)(=O)C2)c1 (centres undefined) | -1 | -4 | 11 | 8
O=C(CSc1nnc(CNC(=O)c2c(F)cccc2F)o1)NCc1ccco1 | -2 | -1 | 7 | 12
COc1ccccc1N(C(=O)CCl)c1cn(C(C)=O)c2ccccc12 | 50* | 39* | 8 | -252
Cc1ccc(-c2nc3cnccn3c2Nc2ccc3c(c2)OCO3)cc1 | 0 | 3 | 0 | -1
S=C(NCc1ccncc1)Nc1cccc(Cl)c1 | 0 | 3 | -3 | 0
COc1ccc(S(=O)(=O)N2CCOCC2)cc1NC(=O)CSc1ncccn1 | -1 | 11* | -44 | 8
CC(=O)O[C@H]1[C@@H](O)[C@H](O)[C@H](Oc2c(O)c(C)c3c4c2[C@@H](C)CC[C@@H]4[C@@H](C)C[C@H]3C=C(C)C)O[C@H]1C | 8 | 2 | 12 | -42
Cc1ccc(NC(=S)NCc2ccc(F)cc2)cc1 | 0 | 7 | -19 | 1
Nc1nc(Br)c2c(F)cccc2c1-c1ccc(Cl)cc1 | 10 | 11* | -39 | -56
CCN(CC)C(=O)CSc1ncnc2sc(-c3ccccc3)cc12 | 2 | 9.3* | -8 | -11
COc1ccc(CNC(=O)c2nc(S(=O)(=O)Cc3ccccc3)ncc2Cl)cc1 | -5 | -6 | -8 | 24
Cc1ccc(C)c(OCCC(=O)NNC(=O)Cn2nc(C)cc2C)c1 | -1 | 12* | -34 | 6
CC(=O)c1ccc(NC(=O)N2CCCC(C(=O)c3ccc4c(c3)OCO4)C2)cc1 (centres undefined) | 2 | 11* | -29 | -11
CCc1cc(=O)oc2cc(C)cc(OC(C)C(=O)NC(Cc3c[nH]c4ccc(O)cc34)C(=O)O)c12 (centres undefined) | -1 | 7 | -3 | 4
CCN(CC)CCOC(=O)C1(c2ccccc2)CCOCC1 | -2 | 11* | -31 | 9
C=CCNC(=O)c1onc(CSc2ccc(F)c(F)c2)c1C(=O)NCC=C | 3 | 13* | -6 | -18
Nc1nc(Cl)cc(N2CCC(c3cc(-c4ccc(Cl)cc4)n[nH]3)CC2)n1 | 6 | 14* | -12 | -33
O=C(c1ccc(S(=O)(=O)Nc2ccccc2)cc1)N1CCCCCCC1 | -2 | 2 | -4 | 12
CN(C(=O)COC(=O)c1c2c(nc3ccccc13)CCCC2)c1c(N)n(Cc2ccccc2)c(=O)[nH]c1=O | -2 | -3 | 9 | 12
CN(C)CCCN(C(=O)c1ccc(S(=O)(=O)N2CCOCC2)cc1)c1nc2ccc(F)cc2s1 | -2 | 7 | -26 | 11
Cc1c(C(=O)OCC(=O)Nc2ccc(S(N)(=O)=O)cc2)oc2c1ccc1ccccc12 | 10 | 12* | -21 | -48
N#C/C(=C(/O)c1ccco1)c1nc2ccccc2[nH]1 | -2 | 11* | -28 | 12
O=C(N/N=C/c1ccccn1)c1ccc(NC(=O)c2ccc(F)cc2)cc1 | 13 | 14* | -24 | -80
CCN(CC)CCn1c(SCC(=O)Nc2ccc3c(c2)CCC3)nc2ccccc2c1=O | -1 | 12* | 12 | 4
O=C(COc1ccccc1)Nc1nnc(S(=O)(=O)Nc2ccccc2)s1 | 0 | 7 | -21 | 0
CCOC(=O)Nc1sc(C)c(C)c1C(=O)OCC | 7 | 13* | -7 | -35
Cc1ccc(N=C2C(=O)Nc3ccc(C)c(Br)c32)cc1 | -13 | -8 | 28 | 67*
O=C(CCN1C(=O)c2ccccc2S1(=O)=O)NCc1ccccc1 | -1 | 1 | -6 | 7
